EPAC1 ag – qHTS for Agonist of cAMP-regulated guanine nucleotide exchange factor 3 (EPAC1): primary screen. AID 720707, 2013. EPAC1 agonist qHTS, biochemical assay; response scale: 100% = response to 6.5 mM cAMP. Potency, µM (titrated, usually from 154 µM), without a hit: at the highest dose activation, hits mostly activators. Rap guanine nucleotide exchange factor 3 (Homo sapiens), O95398. 360,000 tested, 0.073% active; further: potency means the concentration at half of the fitted maximal effect; nearly all actives have a fitted effect of over 60% in size
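Nucleotide exchange assay: 100 nM EPAC1 with 250 nM Rap1B loaded with BODIPY-GDP and 50 uM GDP, room temperature. Fluorescence (480/540 nm) read every 5 min for 30 min; signal change normalized to 6.5 mM cAMP as full agonist.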
EPAC1 antagonist – qHTS for Antagonist of cAMP-regulated guanine nucleotide exchange factor 3 (EPAC1): primary screen | EPAC1 GEF assay, Rap1b-BODIPY-GDP exchange fluorescence | 360,000 tested, 0.14% active | AID 720709, 2013 | Rap guanine nucleotide exchange factor 3 (Homo sapiens), O95398 | Potency, µM (doses to about 115 µM), without a hit: top-dose activity change, negative = inhibition, actives largely listed as inhibitors;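 further: potency means the concentration at half of the fitted maximal effect; plate controls were vehicle for no effect and positive control for full effect; nearly all actives have a fitted effect of over 50% in size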
IL2 activator – qHTS of IL-2 Activators; 360,000 tested, 0.065% active; IL-2 activation reporter assay, cell-based qHTS; stimulated with anti-CD3/CD4/CD28 beads; in transgenic mouse T cells; activation, % (series mostly up to about 46 µM); AID 652025, 2013; in the data active means activation above about 50%; inconclusive means mostly about 30% to 49%; further: 0% is about no effect
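Using fluorescent plate cytometry, EGFP and DsRed are detected in transgenic mouse T cells stimulated 18 h at 37 degrees C with antibody-coated beads after 60 min compound pretreatment.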
EPAC2 antagonist – qHTS for Antagonist of cAMP-regulated guanine nucleotide exchange factor 2 (EPAC2): primary screen | Rap guanine nucleotide exchange factor 4 (Homo sapiens), Q8WZA2 | EPAC2 GEF exchange of Rap1B-BODIPY-GDP, fluorescence | Potency, µM (series often up to 114 µM), for the others: at the top dose activity, negative = inhibition, most hits filed as inhibitors | 360,000 tested, 0.18% active | AID 720708, 2013; further: potency means the concentration at half of the fitted maximal effect; on the % scale 0 is the no-effect control and ±100 the full control effect; nearly all actives have a fitted effect of over 45% in size
PKM2 act – qHTS Assay for Activators of Human Muscle isoform 2 Pyruvate Kinase | Pyruvate kinase PKM (Homo sapiens), P14618 | purified PKM2, Kinase-Glo ATP luminescence, activation; response scale: 0% is enzyme alone, no compound | Potency, µM (series often up to 57.5 µM), for the others: at the highest dose activation, actives largely listed as activators | 260,000 tested, 0.34% active | AID 1631, 2009; further: potency means the concentration at half of the fitted maximal effect; on the % scale 0 is the no-effect control and ±100 the full control effect; nearly all actives have a fitted effect of over 55% in size
Target sequence (P14618 whole entry, looked up, canonical isoform): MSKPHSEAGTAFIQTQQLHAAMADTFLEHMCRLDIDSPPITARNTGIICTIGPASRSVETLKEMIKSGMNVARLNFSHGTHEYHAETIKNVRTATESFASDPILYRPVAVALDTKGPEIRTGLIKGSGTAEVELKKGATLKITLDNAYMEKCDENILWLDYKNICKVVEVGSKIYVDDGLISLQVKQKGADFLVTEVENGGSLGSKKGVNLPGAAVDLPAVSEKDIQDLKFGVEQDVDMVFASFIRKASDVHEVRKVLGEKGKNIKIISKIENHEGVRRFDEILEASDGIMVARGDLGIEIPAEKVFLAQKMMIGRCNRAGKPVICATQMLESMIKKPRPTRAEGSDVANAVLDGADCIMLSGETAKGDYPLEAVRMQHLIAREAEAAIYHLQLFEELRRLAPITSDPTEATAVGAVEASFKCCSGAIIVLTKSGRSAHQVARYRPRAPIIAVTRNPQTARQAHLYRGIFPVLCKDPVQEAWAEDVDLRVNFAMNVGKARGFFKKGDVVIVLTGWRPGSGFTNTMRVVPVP
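Purified hPK-M2 (>95%) run at intermediate activity with 0.1 mM ADP and 0.5 mM PEP in 50 mM imidazole pH 7.2, KCl, MgCl2; 1 h room temperature. ATP formed read by Kinase-Glo luminescence; normalized to uninhibited and no-enzyme controls.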
EPAC2 agonist – qHTS for Agonist of cAMP-regulated guanine nucleotide exchange factor 4 (EPAC2): primary screen; Rap guanine nucleotide exchange factor 4 (Homo sapiens), Q8WZA2; EPAC2 activation, biochemical qHTS; response scale: 100% = 6.5 mM cAMP response; Potency, µM (doses to about 154 µM), for inactives: at the highest dose activation, hits mostly activators; 360,000 tested, 0.079% active; AID 720711, 2013; further: potency means the concentration at half of the fitted maximal effect; nearly all actives have a fitted effect of over 50% in size
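Nucleotide exchange monitored as fluorescence drop when BODIPY-GDP leaves Rap1B. Reaction: 100 nM EPAC2, 250 nM RAP1B-BODIPY-GDP, 50 uM GDP, room temperature, kinetic read over 30 min. Activity expressed relative to 6.5 mM cAMP.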
The depositor's hits bear a star. Sampled rows, rich in hits. Any-hit rate of the full collection: about 0.64%. Unless noted, the call rests on the fitted dose curve; in most records, active means well fitted curve in the direction sought with a large enough effect; inconclusive means small, poorly fitted or top-dose-only effect, or another doubt; inactive means no such curve, though single readings can be large; an effect the other way counts as inactive or inconclusive.

`CCCCNc1ccc2c3c(cccc13)C(=O)N(CCCC)C2=O` gave EPAC1 ag 79.4µM*, EPAC1 antagonist 250.4%, IL2 activator 9.8, EPAC2 antagonist 183.3%, PKM2 act -6.2% and EPAC2 agonist 100µM*.
Screening CN(C)c1ccc(/C=N/n2c(-c3ccccc3Br)n[nH]c2=S)cc1 returned EPAC1 ag 1.4%, EPAC1 antagonist -28.8%, IL2 activator 0.7, EPAC2 antagonist -13.7%, PKM2 act -1.1% and EPAC2 agonist 5.5%.
Cc1ccc(NC(=O)CN2C(=O)N/C(=C/c3ccc(C)s3)C2=O)cc1 was read as EPAC1 ag 15.2%, EPAC1 antagonist 18.8%, IL2 activator 53.1*, EPAC2 antagonist 31.4%, PKM2 act 24.0% and EPAC2 agonist 0.1%.
Screening CC1(C(=O)Nc2cccc3ncccc23)CCN1C(=O)Cc1ccc(-c2ccccc2)cc1 (configuration not stated) returned EPAC1 ag 4.7%, EPAC1 antagonist -0.8%, IL2 activator -0.7, EPAC2 antagonist -21.9% and EPAC2 agonist 16.5%.
Screening CC(C)(C)NC(=O)CN(CCN1CCOCC1)C(=O)CNS(=O)(=O)c1ccccc1 returned EPAC1 ag -0.2%, EPAC1 antagonist 9.5%, IL2 activator 3.5, EPAC2 antagonist 9.3%, PKM2 act 0.6% and EPAC2 agonist 0.0%.
COc1ccc(NC(=O)CSc2nc3nc(-c4cccs4)cc(C(F)(F)F)c3c(=O)[nH]2)c(OC)c1 was read as EPAC1 ag 8.5%, EPAC1 antagonist 31.6µM*, IL2 activator -0.3, EPAC2 antagonist -17.7%, PKM2 act -0.6% and EPAC2 agonist -8.4%.
NS(=O)(=O)c1ccc(NCC2COc3ccccc3O2)c([N+](=O)[O-])c1 (configuration not stated) was read as EPAC1 ag 0.3%, EPAC1 antagonist -17.4%, IL2 activator 0.2, EPAC2 antagonist -6.5%, PKM2 act 20µM* and EPAC2 agonist -4.6%.
Screening COC(=O)Nc1ccc2ccc3c(NC(=O)OC)ccc4ccc1c2c43 returned EPAC1 ag -7.1%, EPAC1 antagonist 4.5%, IL2 activator -4.7, EPAC2 antagonist 15.2% and EPAC2 agonist 3.1%.
For Cc1cc(O)cc(C)c1NS(=O)(=O)c1ccc2ccccc2c1 the results were EPAC1 ag 3.5%, EPAC1 antagonist -4.8%, IL2 activator -0.1, EPAC2 antagonist 11.2µM* and EPAC2 agonist 12.8%.
`CCCCSc1cc(=O)[nH]c(N)n1` gave EPAC1 ag 8.2%, EPAC1 antagonist -18.2%, IL2 activator 0.3, EPAC2 antagonist -1.2%, PKM2 act -2.1% and EPAC2 agonist 3.8%.
O=C(O)c1[nH]c2ccccc2c1C(c1ccccc1)c1c(C(=O)O)[nH]c2ccccc12 was read as EPAC1 ag -10.2%, EPAC1 antagonist -22.5%, IL2 activator 0.5, EPAC2 antagonist -9.5%, PKM2 act 8.4% and EPAC2 agonist -4.0%.
COC(=O)C1=CN(Cc2cccs2)C=C(C(=O)OC)C1c1cccc(O)c1 was read as EPAC1 ag 0.7%, EPAC1 antagonist 0.6%, IL2 activator 0.3, EPAC2 antagonist 50.1µM*, PKM2 act -1.1% and EPAC2 agonist -6.2%.
For CCC/C=C/c1ccc(CN2C(C(C)C)C(=O)N(Cc3cn(CC4CCCCC4)nn3)CCS2(=O)=O)cc1 (configuration not stated) the results were EPAC1 ag -17.0%, EPAC1 antagonist -17.6%, IL2 activator -4.6, EPAC2 antagonist -8.8% and EPAC2 agonist -0.1%.
CCOc1ccc(Cl)cc1-c1cc(C(=O)Nc2ccc(C(C)C)cc2)[nH]n1 was read as EPAC1 ag -9.0%, EPAC1 antagonist -18.3%, IL2 activator -0.6, EPAC2 antagonist -12.0% and EPAC2 agonist -1.0%.
`O=C(O)Cc1ccc(C(=O)c2ccc(Cl)cc2Cl)s1` gave EPAC1 ag -6.7%, EPAC1 antagonist -20.3%, IL2 activator -1.5, EPAC2 antagonist 35.5µM*, PKM2 act 1.3% and EPAC2 agonist -1.3%.
`O=S(=O)(c1cnc(Cl)c(Cl)c1)N1CCc2ccccc21` gave EPAC1 ag -11.9%, EPAC1 antagonist 7.0%, IL2 activator -0.2, EPAC2 antagonist -22.8%, PKM2 act 3.55µM* and EPAC2 agonist 6.8%.
Screening CC(C)N1CCc2c(sc(NC(=O)c3ccc(S(=O)(=O)N4CCOCC4)cc3)c2C#N)C1 returned EPAC1 ag -4.1%, EPAC1 antagonist -9.2%, IL2 activator 4.5, EPAC2 antagonist 20.5%, PKM2 act -0.6% and EPAC2 agonist 100µM*.
N/C(=N\OCc1ccc([N+](=O)[O-])cc1)c1ccncc1 was read as EPAC1 ag -7.3%, EPAC1 antagonist 5.3%, IL2 activator -0.8, EPAC2 antagonist 14.6%, PKM2 act -1.6% and EPAC2 agonist 15.2%.
COc1ccc(/C=C2\SC(=S)N(CCCC(=O)Nc3cc(C)on3)C2=O)cc1OC was read as EPAC1 ag 10.9%, EPAC1 antagonist 15.8%, IL2 activator 17.4, EPAC2 antagonist 1.4%, PKM2 act 3.1% and EPAC2 agonist 3.4%.
Screening COc1ccc(N2C(=O)CC(Sc3nnc(-c4ccccc4)o3)C2=O)cc1 (configuration not stated) returned EPAC1 ag 0.0%, EPAC1 antagonist -8.6%, IL2 activator -1.4, EPAC2 antagonist -1.1%, PKM2 act 20µM* and EPAC2 agonist 6.6%.
CCOc1ccc(/C=C2\SC(=S)NC2=O)cc1OC was read as EPAC1 ag 4.7%, EPAC1 antagonist inconclusive, IL2 activator 0.4, EPAC2 antagonist 12.6µM*, PKM2 act -5.7% and EPAC2 agonist 3.4%.
Cc1ccc(S(=O)(=O)N2[C@@H](c3ccc(C(C)(C)C)cc3)C(C(=O)O)=CC[C@H]2c2cccs2)cc1 was read as EPAC1 ag -4.0%, EPAC1 antagonist -16.2%, IL2 activator 0.1, EPAC2 antagonist 31.6µM* and EPAC2 agonist -9.0%.
Screening CCN1CCN(S(=O)(=O)c2ccc(C(=O)Nc3sc4c(c3C(N)=O)CCN(CC)C4)cc2)CC1 returned EPAC1 ag 10.0%, EPAC1 antagonist -2.1%, IL2 activator 2.7, EPAC2 antagonist 0.6%, PKM2 act -5.4% and EPAC2 agonist -3.0%.

Bioassay records (PubChem)
